Screens from PubChem BioAssay.
HT1080NT lethal – qHTS for induction of synthetic lethality in tumor cells producing 2HG: qHTS for the HT-1080-NT fibrosarcoma cell line | HT-1080-NT fibrosarcoma viability, CellTiter-Glo ATP luminescence, 48 h | Potency, µM (doses to about 46.1 µM), hits mostly cytotoxic | hit rate 1.6% among 360,000 | AID 686970, 2013;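 further: NT is the 2HG producing partner of a matched IDH1 knockdown line; nearly all actives have a fitted effect of over 55% in size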
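Read-out is CellTiter-Glo luminescence after 10 minutes at room temperature, following 48 hours' compound treatment of HT-1080-NT cells (750 cells/well, RPMI, 5% FBS, 37 degrees C).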
TDP1 cell noCPT – qHTS for Inhibitors of human tyrosyl-DNA phosphodiesterase 1 (TDP1): qHTS in cells in absence of CPT; DT40 Tdp1-/- hTDP1 cells, no CPT, ATP luminescence, 48 h; Potency, µM (series often up to 46.2 µM), most hits filed as inhibitors; hit rate 15% among 420,000; AID 686978, 2013; further: nearly all actives have a fitted effect of over 55% in size
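Readout: luminescence from CellTiter-Glo after 30 min in the dark at RT. Cells: DT40 Tdp1-/- with stable hTDP1, 400/well. Exposure: compounds alone, ≥48 hr, 37 °C.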
IL-1B inflam inh – qHTS for Inhibitors of Inflammasome Signaling: IL-1-beta AlphaLISA Primary Screen. THP-1 LPS/ATP IL-1B secretion, AlphaLISA, 16 h; active compounds read low. activity change, % at 57.5 µM. hit rate 4.7% among 360,000; in the data active means activity change below about -50%; inconclusive means mostly about -30% to -49%
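THP-1 cells pretreated 1 hr with compounds (up to 57.5 uM final), then stimulated with LPS (250 ng/mL final) plus ATP (1.25 mM final); secreted IL-1B measured by AlphaLISA after 16 hr, decreased signal indicating inhibition.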
HT1080 IDH1KD tx – qHTS for induction of synthetic lethality in tumor cells producing 2HG: qHTS for the HT-1080-IDH1KD cell line. AID 686971, 2013. Potency, µM (titrated, usually from 46.1 µM), most hits filed as cytotoxic. HT-1080 IDH1 knockdown viability, ATP luminescence, 48 h. hit rate 2% among 360,000
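After a 2 h attachment period, IDH1KD HT-1080 cells took pin-transferred compound for 48 h at 37 °C; ATP-based luminescence after 10 min room-temperature reagent incubation reported viability.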
TDP1 cell CPT – qHTS for Inhibitors of human tyrosyl-DNA phosphodiesterase 1 (TDP1): qHTS in cells in presence of CPT; hit rate 12% among 420,000; AID 686979, 2013; chicken DT40 Tdp1-/-;hTDP1 cells + 20 nM CPT, ATP luminescence, 48 h; Potency, µM (titrated, usually from 46.2 µM), most hits filed as inhibitors; further: nearly all actives have a fitted effect of over 55% in size
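Chicken DT40 Tdp1-/- cells stably complemented with human TDP1 were seeded at 400 cells/well in medium containing 20 nM camptothecin, exposed to pin-transferred compounds, and grown at 37 °C for at least 48 hr. Viability was read as ATP luminescence.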
Each line names hits and unclear results; the compound was inactive in the other large screens; ! = not active in a repeat. An excerpt weighted towards active compounds, which were near 19% of everything screened. Unless noted, the call rests on the fitted dose curve; in most records, active means well fitted curve in the direction sought with a large enough effect; inconclusive means small, poorly fitted or top-dose-only effect, or another doubt; inactive means no such curve, though single readings can be large; an effect the other way counts as inactive or inconclusive.

CC1CCCCN1S(=O)(=O)c1cc2c(=O)nc3ccccn3c2cc1Cl (stereo not given)	none (no result: HT1080NT lethal, IL-1B inflam inh, HT1080 IDH1KD tx)
CC1(OC(=O)CCc2ccccc2)C(=O)C=C2C=C(c3ccc(C#N)cc3)N(C(CO)CO)C=C2C1=O (stereo not given)	none
CCCCNc1c(-c2ccc(SC3CCCCC3)c(OC)c2)nc2ccc(C)cn12	HT1080NT lethal inconclusive, TDP1 cell noCPT 18.4µM, IL-1B inflam inh -68.5!, HT1080 IDH1KD tx inconclusive, TDP1 cell CPT 23.1µM
CC(C)(C)c1ccc(S(=O)(=O)N2CCN(c3nc(-c4ccccc4)nc4ccccc34)CC2)cc1	none (no result: HT1080NT lethal, IL-1B inflam inh, HT1080 IDH1KD tx)
O=C(NCC1CCC2(CCN(Cc3cccn3-c3ccc(Cl)cn3)CC2)O1)c1ccccc1 (stereo not given)	none (no result: HT1080NT lethal, IL-1B inflam inh, HT1080 IDH1KD tx)
CC(NC(=O)C(=O)Nc1c2c(nn1-c1ccc(F)cc1)CSC2)c1ccccc1 (stereo not given)	TDP1 cell noCPT 8.2µM (no result: HT1080NT lethal, IL-1B inflam inh, HT1080 IDH1KD tx)
Cc1ccc(OCCCC(=O)NNC(=O)c2ccccn2)cc1	TDP1 cell noCPT 5.8µM, HT1080 IDH1KD tx inconclusive, TDP1 cell CPT 6.51µM
COC(=O)c1ccc2nc(-c3cccc(Cl)c3)c(Cc3ccsc3)n2c1	TDP1 cell noCPT 16µM, HT1080 IDH1KD tx inconclusive, TDP1 cell CPT inconclusive
O=C(Nc1ccc(Cl)cc1)c1cc(S(=O)(=O)Nc2ccccn2)ccc1Cl	TDP1 cell noCPT 16.4µM, TDP1 cell CPT inconclusive
COc1ccc([C@H]2CC(=O)C=C(c3c(OC)cccc3OC)C2)cc1	HT1080NT lethal 4.6µM, TDP1 cell noCPT 2.1µM, HT1080 IDH1KD tx 5.8µM, TDP1 cell CPT 2.9µM
CC1(C(=O)NCc2ccccc2)Cc2c(-c3cccc(C(N)=O)c3)ccnc2O1 (stereo not given)	HT1080NT lethal inconclusive, TDP1 cell noCPT 2.3µM, HT1080 IDH1KD tx inconclusive, TDP1 cell CPT 3.3µM
C[C@H](CO)N1C[C@H](C)[C@@H](CN(C)Cc2ccc(Cl)c(Cl)c2)Oc2ccc(NC(=O)Cn3cnnn3)cc2C1=O	TDP1 cell CPT inconclusive
O=C(NCCN1CCOCC1)c1cccc(NS(=O)(=O)c2ccc(Br)cc2)c1	none
CC(=O)c1cccc(NC(=O)CCNS(=O)(=O)c2cccc(C(C)=O)c2)c1	none
O=S(=O)(Nc1cccc(Cl)c1)c1ccc2[nH]c3c(c2c1)CCCCCC3	TDP1 cell noCPT inconclusive, TDP1 cell CPT 16µM (no result: HT1080NT lethal, IL-1B inflam inh, HT1080 IDH1KD tx)
Cc1ccccc1C=Nc1ccccc1C(N)=O	HT1080NT lethal 16µM, TDP1 cell noCPT 4.6µM, HT1080 IDH1KD tx 16µM, TDP1 cell CPT 5.2µM
CN1CCN(C(=O)C2CC(c3c(F)cccc3Cl)=NO2)CC1 (stereo not given)	none
C[C@@H]1CN(S(=O)C(C)(C)C)[C@@H](CCO)/C1=C\CCO (stereo not given in full)	none
COc1ccc(-n2c(=O)cc(N3CC(C)OC(C)C3)[nH]c2=O)cc1 (stereo not given)	none
CCC(=O)c1ccc(N2CCN(C(=O)c3ccc(Br)cc3)CC2)c(F)c1	TDP1 cell noCPT 10µM, TDP1 cell CPT 21µM
O=C(CNC(=O)C1COc2ccccc2O1)Nc1ccc(F)c(F)c1 (stereo not given)	none
COc1ccc(NC(=O)CN2CCCCC2)cc1S(=O)(=O)N1CCCCC1	none
O=C(CCCCn1c(=O)c2ccccc2n(Cc2ccccc2F)c1=O)NC1CCN(Cc2ccccc2)CC1	TDP1 cell noCPT 16µM, TDP1 cell CPT inconclusive
CCOc1ccc2cc(C3CC(c4ccco4)=NN3S(=O)(=O)c3ccccc3)c(Cl)nc2c1 (stereo not given)	TDP1 cell noCPT inconclusive, TDP1 cell CPT inconclusive
Cn1nnnc1SCCNCc1ccccc1Cl	none (no result: HT1080NT lethal, IL-1B inflam inh, HT1080 IDH1KD tx)
COc1ccccc1N(C(=O)c1snc(C(N)=O)c1N)C(C(=O)NC1CCCC1)c1ccc2ncccc2c1 (stereo not given)	HT1080NT lethal inconclusive, HT1080 IDH1KD tx inconclusive
COc1ccccc1N1CCN(c2nc(CNC(=O)c3cc(C)oc3C)nc3ccccc23)CC1	TDP1 cell noCPT inconclusive (no result: HT1080NT lethal, IL-1B inflam inh, HT1080 IDH1KD tx)
COc1cccc(-c2nnn(CC(C)=O)n2)c1	none
Cc1ccc(-n2nc3c(=O)n(CCCC(=O)NCc4ccccc4C)nc(C)c3c2C)cc1	TDP1 cell noCPT 20.6µM, TDP1 cell CPT 20.6µM
CCOC(=O)CC1(NC(=O)c2cc(COc3c(F)cccc3F)on2)CCCCC1	TDP1 cell noCPT 8.2µM, TDP1 cell CPT 11.6µM
COc1ccc(-[n+]2c(C)cc(/C=C3\Sc4ccccc4N3C)cc2C)cc1	HT1080NT lethal 4.1µM, TDP1 cell noCPT 0.0073µM, IL-1B inflam inh -94, HT1080 IDH1KD tx 2.3µM, TDP1 cell CPT 0.015µM
CC(Sc1nnc2ccc3ccccc3n12)C(=O)Nc1ccc(Cl)cc1 (stereo not given)	TDP1 cell noCPT inconclusive, TDP1 cell CPT 15µM (no result: HT1080NT lethal, IL-1B inflam inh, HT1080 IDH1KD tx)
Cc1cccc(OCC(=O)NCc2ccc3c(c2)CCN3C(=O)c2ccccc2)c1	TDP1 cell noCPT 23µM, TDP1 cell CPT inconclusive (no result: HT1080NT lethal, IL-1B inflam inh, HT1080 IDH1KD tx)
COc1ccc(-c2nc3cnc(N(C)C)nc3n(CCC#N)c2=O)cc1	none (no result: HT1080NT lethal, IL-1B inflam inh, HT1080 IDH1KD tx)
CCC(=O)NC1=C(NC(C)c2ccccc2)C(=O)c2ccccc2C1=O (stereo not given)	TDP1 cell noCPT inconclusive, TDP1 cell CPT inconclusive
Cc1ccc(Cc2nc3ccccc3nc2SCC(=O)N2CCCCC2)cc1	TDP1 cell noCPT 20.6µM, TDP1 cell CPT inconclusive (no result: HT1080NT lethal, IL-1B inflam inh, HT1080 IDH1KD tx)
COc1ccc(-c2cn(-c3ccccc3)c3[n+]2CCS3)cc1	HT1080NT lethal inconclusive, TDP1 cell noCPT 2.3µM, HT1080 IDH1KD tx 13µM, TDP1 cell CPT 2.3µM
C/C(=N\Nc1cc(N2CCOCC2)nc(C)n1)c1cccc([N+](=O)[O-])c1	TDP1 cell noCPT 10.3µM, TDP1 cell CPT 16.4µM
C=CCn1c(SC/C=C/c2ccccc2)nnc1-c1sc(N)nc1C	TDP1 cell noCPT 15µM, TDP1 cell CPT inconclusive
Cc1ccc(CSC2=Nc3ccccc3C3=NC(CCC(=O)NCc4ccco4)C(=O)N23)cc1 (stereo not given)	none
CC(C)[N+]1(C)[C@@H]2CC[C@H]1CC(OC(=O)[C@@H](CO)c1ccccc1)C2 (stereo not given in full)	none (no result: HT1080NT lethal, IL-1B inflam inh, HT1080 IDH1KD tx)
CN(Cc1cccc2cnccc12)C(=O)c1cc(COc2ccc(F)cc2F)on1	TDP1 cell noCPT inconclusive, IL-1B inflam inh inconclusive, TDP1 cell CPT inconclusive
CS(=O)(=O)Nc1cccc(-c2cc(NC=O)c3ncc(-c4ccc(F)c(Cl)c4)n3c2)c1	HT1080NT lethal inconclusive, TDP1 cell noCPT 15µM, HT1080 IDH1KD tx inconclusive, TDP1 cell CPT 9.2µM
COCCn1c(C)cc(O)c(C(c2ccccc2Cl)N2CCCCC2)c1=O (stereo not given)	none (no result: HT1080NT lethal, IL-1B inflam inh, HT1080 IDH1KD tx)
COc1ccc(C(=O)Nc2ccccc2C(=O)N2CCCCC2C)cc1 (stereo not given)	none
CCCNC(=O)C1(C)CCCN(Cc2ccc(C)cc2)C1 (stereo not given)	TDP1 cell noCPT inconclusive
